PubChem BioAssay (EPA / NIEHS)
“And” between values parts separate entries of the source, which are not always exact repeats. Equal values may be shown once. Results filed as inconclusive are left out. Some compounds were tested as several samples or in several runs, with calls that do not always agree. The source made the active and inactive calls. Rule for the calls, unless noted: active = hit-call score of the fitted dose curve at least 0.9, where 1 is the maximum; inactive = score below 0.9.

Key:
[1] = molecular target: Bile acid receptor (Homo sapiens) (UniProt Q96RI1); assay: OT_FXR_FXRSRC1_1440: Odyssey Thera (OT) 24-hour HEK293T Protein-Complementation Assay for Farnesoid X receptor/SRC-1 Co-activator (AID 2283384; active = hit-call score of the fitted dose curve at least 0.9, where 1 is the maximum)
Bile acid receptor (Homo sapiens), sequence (Q96RI1 whole entry, looked up, the tested form may be a part): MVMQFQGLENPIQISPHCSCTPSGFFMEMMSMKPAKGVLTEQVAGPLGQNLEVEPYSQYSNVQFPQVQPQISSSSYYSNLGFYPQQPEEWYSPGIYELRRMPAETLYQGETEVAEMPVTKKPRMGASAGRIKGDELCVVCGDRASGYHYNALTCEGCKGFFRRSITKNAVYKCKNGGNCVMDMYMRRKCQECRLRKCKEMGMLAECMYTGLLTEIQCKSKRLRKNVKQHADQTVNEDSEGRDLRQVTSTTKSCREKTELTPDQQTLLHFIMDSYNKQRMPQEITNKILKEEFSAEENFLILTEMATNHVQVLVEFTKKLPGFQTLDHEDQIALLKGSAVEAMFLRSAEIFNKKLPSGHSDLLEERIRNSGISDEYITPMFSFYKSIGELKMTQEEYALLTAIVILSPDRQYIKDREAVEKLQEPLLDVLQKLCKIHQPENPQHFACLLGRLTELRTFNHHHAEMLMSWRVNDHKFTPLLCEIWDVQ
How it was run: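 Protein-fragment complementation: FXR and SRC-1 fused to reporter fragments that reassemble on interaction, read by fluorescence intensity. Human HEK293T cells measured 24 h post-dose; positive-direction fit versus DMSO.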

[2] = molecular target: Retinoic acid receptor RXR-alpha (Homo sapiens) (UniProt P19793); assay: OT_NURR1_NURR1RXRa_0480: Odyssey Thera (OT) 8-hour HEK293T Protein Complementation Assay for Nurr1/retinoid X receptor (RXR) (AID 2283385; active = hit-call score of the fitted dose curve at least 0.9, where 1 is the maximum)
Retinoic acid receptor RXR-alpha (Homo sapiens), sequence (P19793 whole entry, looked up, the tested form may be a part): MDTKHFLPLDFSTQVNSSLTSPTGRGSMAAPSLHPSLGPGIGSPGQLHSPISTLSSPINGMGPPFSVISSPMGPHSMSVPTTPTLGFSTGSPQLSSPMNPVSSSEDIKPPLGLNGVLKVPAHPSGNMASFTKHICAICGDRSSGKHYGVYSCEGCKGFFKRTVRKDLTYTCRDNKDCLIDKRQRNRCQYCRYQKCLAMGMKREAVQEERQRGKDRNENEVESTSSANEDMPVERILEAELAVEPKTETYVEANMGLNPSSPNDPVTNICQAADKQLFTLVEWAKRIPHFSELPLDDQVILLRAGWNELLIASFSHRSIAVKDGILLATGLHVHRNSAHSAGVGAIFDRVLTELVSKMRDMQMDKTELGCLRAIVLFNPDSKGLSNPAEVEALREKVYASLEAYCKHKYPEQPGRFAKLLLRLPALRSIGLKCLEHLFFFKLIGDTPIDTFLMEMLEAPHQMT
How it was run: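 Interaction of Nurr1 with RXRα read as reconstituted reporter fluorescence in a HEK293T fragment-complementation system, 8 h post-treatment; increase over DMSO baseline analysed.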

[3] = molecular target: Retinoic acid receptor RXR-alpha (Homo sapiens) (UniProt P19793); assay: OT_NURR1_NURR1RXRa_1440: Odyssey Thera (OT) 24-hour HEK293T Protein Complementation Assay for Nurr1/retinoid X receptor (RXR) (AID 2283386; active = hit-call score of the fitted dose curve at least 0.9, where 1 is the maximum)
How it was run: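 Gain in fluorescence, fitted relative to DMSO, reflects Nurr1–RXRα association in HEK293T cells after 24 h dosing. Bait and prey are each linked to a reporter-protein fragment that reassembles on interaction.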

[4] = molecular target: Peroxisome proliferator-activated receptor gamma (Homo sapiens) (UniProt P37231); assay: OT_PPARg_PPARgSRC1_0480: Odyssey Thera (OT) 8-hour Protein-Complementation Assay for Peroxisome Proliferator-activated Receptor Gamma / SRC-1 Co-activator (AID 2283387; active = hit-call score of the fitted dose curve at least 0.9, where 1 is the maximum;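 note: nuclear to cytoplasmic split Venus YFP fluorescence ratio reporting PPARg SRC-1 interaction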)
Peroxisome proliferator-activated receptor gamma (Homo sapiens), sequence (P37231 whole entry, looked up, the tested form may be a part): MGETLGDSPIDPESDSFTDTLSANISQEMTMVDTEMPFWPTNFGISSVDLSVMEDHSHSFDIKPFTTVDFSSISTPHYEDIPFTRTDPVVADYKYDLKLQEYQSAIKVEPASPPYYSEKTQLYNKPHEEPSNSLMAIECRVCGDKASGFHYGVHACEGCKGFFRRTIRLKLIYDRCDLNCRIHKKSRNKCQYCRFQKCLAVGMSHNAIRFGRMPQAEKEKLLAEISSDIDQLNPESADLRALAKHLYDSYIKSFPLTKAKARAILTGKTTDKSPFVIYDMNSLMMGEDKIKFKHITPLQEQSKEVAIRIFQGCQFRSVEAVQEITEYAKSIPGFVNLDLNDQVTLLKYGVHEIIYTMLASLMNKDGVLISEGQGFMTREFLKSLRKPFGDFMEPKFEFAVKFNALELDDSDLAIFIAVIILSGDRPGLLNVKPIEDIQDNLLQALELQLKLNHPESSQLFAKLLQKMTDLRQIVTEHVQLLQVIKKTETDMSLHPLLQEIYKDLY
How it was run: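 Protein-fragment complementation of split Venus YFP reports PPARg/SRC-1 interaction in HEK293T (transfected 48 h before treatment), exposed 8 h. Readout: N/C fluorescence ratio at 488 nm from imaging, Draq5 for segmentation, positive fit relative to DMSO.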

[5] = molecular target: Peroxisome proliferator-activated receptor gamma (Homo sapiens) (UniProt P37231); assay: OT_PPARg_PPARgSRC1_1440: Odyssey Thera (OT) 24-hour Protein-Complementation Assay for Peroxisome Proliferator-activated Receptor Gamma/ SRC-1 Co-activator (AID 2283388; active = hit-call score of the fitted dose curve at least 0.9, where 1 is the maximum;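 note: nuclear to cytoplasmic ratio of reconstituted Venus YFP fluorescence in fixed imaged cells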)
How it was run: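 Readout is the 488 nm N/C fluorescence ratio from fixed, Draq5-stained HEK293T cells after 24 h compound exposure. Cells carried transiently transfected PPARg and SRC-1 fused to Venus fragments, transfected 48 h before treatment.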

[6] = CEETOX_H295R_11DCORT: CeeTox H295R High-throughput Steroidogenesis Assay for 11-Deoxycortisol (11DCORT) (AID 2283432); details: actives raise or lower the signal;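 for AC50: 11-deoxycortisol secreted into the medium measured by LC-MS/MS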
How it was run: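 Human adrenal H295R cells were prestimulated with 10 uM forskolin for 48 h, then exposed to test chemical (0.1% DMSO final) for 48 h. Medium 11-deoxycortisol was quantified by MTBE extraction and HPLC-MS/MS; bidirectional fitting relative to DMSO.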

[7] = CEETOX_H295R_OHPREG: CeeTox H295R High-throughput Steroidogenesis Assay for OH-Pregnenolone (OHPREG) (AID 2283434); details: actives raise or lower the signal
How it was run: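 Readout: HPLC-MS/MS of 17alpha-hydroxypregnenolone in medium after 48 h chemical exposure of H295R cells pretreated with forskolin. Values fitted bidirectionally relative to DMSO; chemicals reducing viability to 20–70% were retested after 10-fold dilution.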

[8] = CEETOX_H295R_OHPROG: CeeTox H295R High-throughput Steroidogenesis Assay for OH-Progesterone (OHPROG) (AID 2283435); details: actives raise or lower the signal;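 for AC50: 17alpha-hydroxyprogesterone secreted into medium measured by HPLC-MS/MS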
How it was run: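 Medium steroid levels read by LC-MS/MS after 48 h chemical treatment (0.1% DMSO) of human adrenal H295R cells that had been forskolin-primed (10 uM, 48 h). Gain or loss fitted against DMSO; MTT cytotoxicity checked per well.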

[9] = CEETOX_H295R_ANDR: CeeTox H295R High-throughput Steroidogenesis Assay for Androstenedione (ANDR) (AID 2283436); details: actives raise or lower the signal
How it was run: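 Steroidogenesis in H295R adrenal cells after 48 h dosing; androstenedione quantified by LC-MS/MS, with DMSO as negative control and baseline for bidirectional curve fitting.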

[10] = CEETOX_H295R_CORTIC: CeeTox H295R High-throughput Steroidogenesis Assay for Corticosterone (CORTIC) (AID 2283437); details: actives raise or lower the signal;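 note: corticosterone secreted into medium quantified by mass spectrometry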
How it was run: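 Steps: seed H295R, adhere overnight; 10 uM forskolin 48 h; replace with chemical (0.1% DMSO) 48 h; extract medium with MTBE; quantify corticosterone by HPLC-MS/MS; score bidirectionally vs DMSO.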

[11] = CEETOX_H295R_CORTISOL: CeeTox H295R High-throughput Steroidogenesis Assay for Cortisol (AID 2283438); details: actives raise or lower the signal;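 note: cortisol secreted into medium quantified by LC-MS/MS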
How it was run: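 Cortisol measured by HPLC-MS/MS after MTBE extraction of medium from H295R cells exposed 48 h to chemical (0.1% DMSO), following 48 h prestimulation with 10 uM forskolin. Viability assessed by MTT in the same wells.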

[12] = CEETOX_H295R_DOC: CeeTox H295R High-throughput Steroidogenesis Assay for DOC (AID 2283439); details: actives raise or lower the signal
How it was run: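 11-Deoxycorticosterone quantified in medium by MTBE extraction and HPLC-MS/MS after 48 h chemical exposure (0.1% DMSO) of forskolin-primed (10 uM, 48 h) H295R cells. Same-well MTT viability; data fitted bidirectionally against DMSO.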

[13] = CEETOX_H295R_ESTRADIOL: CeeTox H295R High-throughput Steroidogenesis Assay for Estradiol (AID 2283440); details: actives raise or lower the signal;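 note: estradiol secreted into medium quantified by LC-MS/MS after dansyl derivatisation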
How it was run: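 Estradiol in spent medium measured by LC-MS/MS after dansyl chloride derivatisation. Forskolin-primed (10 uM, 48 h) human adrenal H295R cells received test chemical 48 h at 0.1% DMSO; concentrations lowered until MTT viability >/=70%.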

[14] = CEETOX_H295R_PROG: CeeTox H295R High-throughput Steroidogenesis Assay for Progesterone (PROG) (AID 2283442); details: actives raise or lower the signal;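 for AC50: human H295R adrenal cells primed with 10 µM forskolin before dosing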
How it was run: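 Progesterone secreted by human H295R cells was measured by LC-MS/MS following 48 h chemical exposure at 0.1% DMSO, preceded by 48 h forskolin (10 uM) stimulation. Same-well MTT viability; cytotoxic concentrations diluted 10- or 100-fold and retested.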

[15] = read-out: Fatty acid synthase (Homo sapiens) (UniProt P49327); assay: LTEA_HepaRG_FASN: Life Technologies and Expression Analysis (LTEA) Assay for Fatty Acid Synthase (FASN) using HepaRG (AID 2283448); details: mRNA level, 48 h; actives raise or lower the signal
How it was run: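 FASN transcript measured by TaqMan qRT-PCR, normalised to three housekeeping genes, after 48 h chemical exposure of HepaRG cells. Eight-point half-log series from 100 uM in 0.5% DMSO, duplicates; gain or loss fitted against vehicle.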

[16] = read-out: Cyclin D2 (CCND2), CCND2 (gene 894); assay: LTEA_HepaRG_CCND2: Life Technologies and Expression Analysis (LTEA) Assay for Cyclin D2 (CCND2) using HepaRG (AID 2283449); details: mRNA level, 48 h; actives raise or lower the signal;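 note: CCND2 transcript measured by TaqMan qRT-PCR and normalised to three housekeeping genes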
How it was run: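 In this HepaRG study, an eight-point concentration series (max 100 uM, 0.5% DMSO) is applied for 48 h. CCND2 mRNA change is derived by qRT-PCR normalised to ACTB, GAPDH and POLR2A.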

[17] = read-out: Cyclin Dependent Kinase Inhibitor 1A (CDKN1A), CDKN1A (gene 1026); assay: LTEA_HepaRG_CDKN1A: Life Technologies and Expression Analysis (LTEA) Assay for Cyclin Dependent Kinase Inhibitor 1A (CDKN1A) using HepaRG (AID 2283450); details: mRNA level, 48 h; actives raise or lower the signal
How it was run: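 Expression quantified by Fluidigm qRT-PCR with ACTB, GAPDH and POLR2A normalization, fitted bidirectionally against 0.5% DMSO. Cells: HepaRG, plated 48 h then treated 48 h in serum-free induction medium, top concentration 100 uM with half-log dilutions.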

[18] = read-out: Cyclin D1 (CCND1), CCND1 (gene 595); assay: LTEA_HepaRG_CCND1: Life Technologies and Expression Analysis (LTEA) Assay for Cyclin D1 (CCND1) using HepaRG (AID 2283451); details: mRNA level, 48 h; actives raise or lower the signal;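 for AC50: TaqMan qRT-PCR transcript level normalised to ACTB GAPDH and POLR2A housekeeping genes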
How it was run: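 Expression of CCND1 was quantified by qRT-PCR on Fluidigm arrays using ACTB, GAPDH and POLR2A as reference genes. HepaRG cultures, plated 48 h beforehand, were dosed for 48 h at up to 100 uM (half-log, 8 points) in 0.5% DMSO.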

[19] = read-out: catalase (CAT), CAT (gene 847); assay: LTEA_HepaRG_CAT: Life Technologies and Expression Analysis (LTEA) Assay for catalase (CAT) using HepaRG (AID 2283452); details: mRNA level, 48 h; actives raise or lower the signal;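 for AC50: TaqMan qRT-PCR signal normalized to ACTB GAPDH and POLR2A housekeeping genes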
How it was run: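 Differentiated HepaRG cells in serum-free induction medium were dosed 48 h in duplicate, eight half-log concentrations from 100 uM in 0.5% DMSO. Transcript measured by TaqMan qRT-PCR, normalised to ACTB/GAPDH/POLR2A, fitted bidirectionally against DMSO.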

[20] = read-out: Tumor necrosis factor receptor superfamily member 6 (Homo sapiens) (UniProt P25445); assay: LTEA_HepaRG_FAS: Life Technologies and Expression Analysis (LTEA) Assay for Fas cell surface death receptor (FAS) using HepaRG (AID 2283447); details: mRNA level, 48 h; actives raise or lower the signal
How it was run: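 Differentiated human HepaRG cells, pre-cultured 48 h, were exposed in duplicate for 48 h to 8-point half-log concentrations (top 100 uM, 0.5% DMSO) in serum-free induction medium; FAS mRNA measured by qRT-PCR, normalized to ACTB/GAPDH/POLR2A, bidirectional fit versus DMSO.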

Measured: AC50

Fatty acid synthase (Homo sapiens), sequence (P49327 whole entry, looked up): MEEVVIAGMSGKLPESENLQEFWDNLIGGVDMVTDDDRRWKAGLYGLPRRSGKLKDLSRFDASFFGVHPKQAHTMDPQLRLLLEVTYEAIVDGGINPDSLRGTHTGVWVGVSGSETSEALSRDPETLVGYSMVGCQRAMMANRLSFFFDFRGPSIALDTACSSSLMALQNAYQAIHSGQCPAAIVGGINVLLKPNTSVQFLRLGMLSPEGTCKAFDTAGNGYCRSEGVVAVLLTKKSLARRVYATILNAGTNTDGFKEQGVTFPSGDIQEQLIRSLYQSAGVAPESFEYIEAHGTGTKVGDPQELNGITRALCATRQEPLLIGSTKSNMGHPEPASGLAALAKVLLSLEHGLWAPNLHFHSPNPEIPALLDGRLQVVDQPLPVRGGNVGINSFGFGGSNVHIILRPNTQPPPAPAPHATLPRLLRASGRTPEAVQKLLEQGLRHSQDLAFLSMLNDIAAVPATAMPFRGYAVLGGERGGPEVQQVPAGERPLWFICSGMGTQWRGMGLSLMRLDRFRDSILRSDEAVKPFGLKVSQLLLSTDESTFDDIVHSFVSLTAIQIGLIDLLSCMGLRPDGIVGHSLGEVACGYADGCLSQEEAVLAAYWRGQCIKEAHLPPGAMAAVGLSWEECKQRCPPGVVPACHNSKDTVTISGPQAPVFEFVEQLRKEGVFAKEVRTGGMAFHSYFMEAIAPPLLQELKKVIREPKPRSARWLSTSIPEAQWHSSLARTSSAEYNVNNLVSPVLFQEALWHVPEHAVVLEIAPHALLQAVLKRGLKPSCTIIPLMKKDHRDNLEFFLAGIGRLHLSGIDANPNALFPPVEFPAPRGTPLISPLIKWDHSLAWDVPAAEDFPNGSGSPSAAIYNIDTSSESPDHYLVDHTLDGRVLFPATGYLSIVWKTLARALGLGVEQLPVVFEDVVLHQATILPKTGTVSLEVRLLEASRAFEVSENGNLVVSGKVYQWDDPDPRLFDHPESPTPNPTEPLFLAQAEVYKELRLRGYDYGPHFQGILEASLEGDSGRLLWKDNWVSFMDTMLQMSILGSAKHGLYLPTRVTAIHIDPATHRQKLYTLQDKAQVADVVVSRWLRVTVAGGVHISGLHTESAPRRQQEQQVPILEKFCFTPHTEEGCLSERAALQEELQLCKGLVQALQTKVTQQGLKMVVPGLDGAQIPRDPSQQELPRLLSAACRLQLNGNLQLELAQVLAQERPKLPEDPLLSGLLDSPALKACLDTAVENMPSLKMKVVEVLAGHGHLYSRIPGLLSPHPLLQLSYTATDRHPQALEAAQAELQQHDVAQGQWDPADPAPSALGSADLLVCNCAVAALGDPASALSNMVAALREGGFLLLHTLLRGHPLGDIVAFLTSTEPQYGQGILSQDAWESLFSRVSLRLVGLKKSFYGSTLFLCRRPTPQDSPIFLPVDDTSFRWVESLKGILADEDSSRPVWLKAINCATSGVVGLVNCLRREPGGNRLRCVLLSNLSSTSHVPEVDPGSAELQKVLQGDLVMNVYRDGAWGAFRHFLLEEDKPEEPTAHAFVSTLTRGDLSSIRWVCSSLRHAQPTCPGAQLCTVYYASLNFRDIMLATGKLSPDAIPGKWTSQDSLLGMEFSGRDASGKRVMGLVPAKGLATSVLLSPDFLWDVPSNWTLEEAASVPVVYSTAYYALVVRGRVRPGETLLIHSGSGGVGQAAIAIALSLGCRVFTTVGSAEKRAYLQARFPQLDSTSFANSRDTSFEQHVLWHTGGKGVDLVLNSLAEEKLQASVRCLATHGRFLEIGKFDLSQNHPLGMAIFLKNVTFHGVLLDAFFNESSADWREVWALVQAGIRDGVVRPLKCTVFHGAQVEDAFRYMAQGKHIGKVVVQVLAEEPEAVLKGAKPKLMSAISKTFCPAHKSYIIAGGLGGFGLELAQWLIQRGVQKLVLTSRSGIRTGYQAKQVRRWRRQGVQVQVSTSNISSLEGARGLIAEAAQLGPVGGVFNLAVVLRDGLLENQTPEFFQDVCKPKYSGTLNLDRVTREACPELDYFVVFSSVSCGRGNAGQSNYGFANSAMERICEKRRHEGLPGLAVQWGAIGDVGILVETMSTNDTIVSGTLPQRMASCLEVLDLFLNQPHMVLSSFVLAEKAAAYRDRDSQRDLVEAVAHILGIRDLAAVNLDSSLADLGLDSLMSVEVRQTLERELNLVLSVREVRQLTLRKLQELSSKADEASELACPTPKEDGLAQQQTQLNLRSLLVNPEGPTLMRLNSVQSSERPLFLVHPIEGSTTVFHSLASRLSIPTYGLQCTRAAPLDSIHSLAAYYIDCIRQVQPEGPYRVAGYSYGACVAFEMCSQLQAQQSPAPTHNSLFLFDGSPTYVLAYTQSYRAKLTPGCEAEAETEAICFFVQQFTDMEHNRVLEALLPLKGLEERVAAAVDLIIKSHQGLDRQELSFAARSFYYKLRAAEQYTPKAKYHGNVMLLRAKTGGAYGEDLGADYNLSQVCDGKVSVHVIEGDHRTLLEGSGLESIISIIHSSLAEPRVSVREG

O=[N+]([O-])/N=C1\NCCN1Cc1ccc(Cl)nc1
active: [15] 20.6 µM | [17] 12.2 µM | [19] 39.8 µM
not listed: [20]
inactive: all other assays above

CCCN(CCOc1c(Cl)cc(Cl)cc1Cl)C(=O)n1ccnc1
inactive: [3] | [4] | [5] | [8] | [16]
active: [1] 12.4 µM | [2] 11.9 µM | [6] 0.374 µM | [7] 0.159 µM | [10] 0.0122 µM | [11] 0.355 µM | [12] 0.0358 µM | [14] 0.211 µM | [15] 77.4 µM | [17] 30.5 µM | [18] 89.8 µM | [19] 32.1 µM

CC(C)OC(=O)Nc1cccc(Cl)c1
not listed: [3] | [6] | [9] | [10] | [11] | [12] | [16]
inactive: all other assays above

CCC(C)(C)C(=O)OC1=C(c2ccc(Cl)cc2Cl)C(=O)OC12CCCCC2
active: [1] 41 µM | [3] 33 µM and 70.8 µM | [4] 16 µM | [5] 38.7 µM and 50 µM | [6] 1.11 µM | [8] 2.29 µM | [12] 0.739 µM | [14] 0.593 µM | [15] 15.1 µM
inactive: [2] | [4] | [7] | [9] | [10] | [11] | [13] | [16] | [17] | [18] | [19]

CC1(c2ccc(Oc3ccccc3)cc2)OC(=O)N(Nc2ccccc2)C1=O (stereo unspecified)
active: [1] 1.68 µM | [15] 42.4 µM | [17] 9.7 µM | [19] 12.7 µM
inactive: [4] | [5] | [18]
